# In PubChem BioAssay AID1851 (National Center for Advancing Translational Sciences (NCATS), 2009):
# Where “and” joins values, the source holds several entries; their conditions need not be identical. Identical values can stand only once. About 5,800 (36%) of roughly 16,000 compounds were called active. Roughly 23% stayed inconclusive and do not appear here. Calls follow the shape of the dose curve; as a rule, active = well fitted curve in the direction sought with a large enough effect; inconclusive = small, poorly fitted or top-dose-only effect, or effect the other way; inactive = no such curve, though single readings can be large or run the other way. The list shows a part of the results.
# Target: Cytochrome P450 2C19 (Homo sapiens) (UniProt P33261)
# Assay: Cytochrome panel assay with activity outcomes
# Conditions: recombinant CYP, pro-luciferin dealkylation, luminescence, p450-cyp2c19; series mostly up to 57.1 µM; activity, negative = inhibition: at the top concentration
# % is scaled to controls: 0 for no effect and ±100 for the full control effect.
# Cytochrome P450 2C19 (Homo sapiens), sequence (P33261 whole entry, looked up): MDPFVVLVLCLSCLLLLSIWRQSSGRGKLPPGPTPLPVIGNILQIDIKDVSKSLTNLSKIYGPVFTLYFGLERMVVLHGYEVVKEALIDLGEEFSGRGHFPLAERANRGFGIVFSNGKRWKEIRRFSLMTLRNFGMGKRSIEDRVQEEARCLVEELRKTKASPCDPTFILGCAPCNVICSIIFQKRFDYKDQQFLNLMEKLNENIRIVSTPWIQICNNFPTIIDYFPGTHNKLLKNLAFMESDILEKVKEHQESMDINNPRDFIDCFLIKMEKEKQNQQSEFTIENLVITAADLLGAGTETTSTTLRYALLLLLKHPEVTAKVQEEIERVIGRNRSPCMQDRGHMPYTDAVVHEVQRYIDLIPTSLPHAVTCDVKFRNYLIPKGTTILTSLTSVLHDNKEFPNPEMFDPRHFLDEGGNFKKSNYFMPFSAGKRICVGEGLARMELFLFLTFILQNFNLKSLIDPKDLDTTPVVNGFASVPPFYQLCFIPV
Structure (SMILES),AC50,"activity, negative = inhibition"
Cn1cccc1C(=O)N1CCC[C@@]2(CCN(Cc3nccs3)C2)C1,–,-8.84% (inactive)
C=CCN=C1CC(C)(C)CC(=O)/C1=C(\O)c1ccccc1,25.1 µM (active),–
COc1cccc(-c2csc(N3CCN(C(=S)Nc4ccccc4)CC3)n2)c1,1.78 µM (active),–
CC(=O)NCCNc1cc(-c2ccccc2C(F)(F)F)ncn1,–,26.9% (inactive)
Cc1ccc(C(CC(N)=O)c2ccco2)cc1 (configuration not stated),14.1 µM (active),–
Cc1cc2c(cc1C)-c1nnc(-c3ccc4ccccc4n3)n1C(C)(C)C2,inactive,–
O=C(O)[C@@H]1[C@@H](C(=O)NCc2cccnc2)[C@@H]2C=C[C@@H]1O2,–,6.83% [at 11.4 µM] (inactive)
CCc1nc(SCC(=O)c2ccc(Cl)s2)c2oc3ccccc3c2n1,0.562 µM (active),–
Cc1cccc[n+]1CC(=O)Nc1ccc([N+](=O)[O-])cc1Cl,3.16 µM (active),–
COCCN(C(=O)Nc1ccc(OC)cc1OC)C1CCN(C(C)=O)CC1,–,-21.1% (inactive)
CCCCCC(=O)N1CCCC(c2nc(-c3ccc(OC)cc3)no2)C1 (configuration not stated),7.08 µM (active),–
Cn1c(SC2=CS(=O)(=O)c3ccccc32)nc2ccccc21,17.8 µM (active),–
Cc1ccc(S(=O)(=O)Oc2ccc(C3C4=C(CCCC4=O)OC4=C3C(=O)CCC4)cc2)cc1,4.47 µM (active),–
CSc1nnc2c(n1)OC(C)N(C(=O)c1ccccc1)c1ccccc1-2 (configuration not stated),–,-22.2% (inactive)
O=C(NC1(C(F)(F)F)C(=O)Nc2c1c(=O)[nH]c(=O)n2-c1ccc(F)cc1)c1cccnc1 (configuration not stated),–,-21.4% (inactive)
CCc1nc(SCC(=O)NNC(=O)C2CCCCC2)c2ccccc2n1,–,4.97% (inactive)
CCCNC(=O)c1c(C)cc(=O)oc1C,–,3.91% (inactive)
CNc1cc(CS(=O)c2ccccc2)nc(-c2ccccc2)n1 (configuration not stated),1.41 µM (active),–
CC(C)(C)N1C(=O)[C@@H]2[C@H]3C(=CC[C@H]2C1=O)C(=O)[C@H]1O[C@H]1[C@H]3O,–,18.8% [at 11.4 µM] (inactive)

Structure (SMILES),AC50,"activity, negative = inhibition"
CSc1nc(C)c(CCOC(=O)c2ccccc2)c(=O)[nH]1,15.8 µM (active),–
O=C(c1cnccn1)N1CCC[C@@]2(CCN(c3ccncc3)C2)C1,–,3.85% (inactive)
COc1ccc(CNc2ncnc3ccc(-c4ccccc4C#N)cc23)c(OC)c1,–,-22% (inactive)
CO[C@@H]1COC(=O)C/C=C\[C@H](C)[C@H](OC)COC(=O)[C@H]2CCCN2C(=O)C/C=C\[C@H]1C,–,3.47% [at 11.4 µM] (inactive)
COc1cccc(Cn2c(=O)c(-c3cccs3)nc3cnc(N4CCNCC4)nc32)c1,31.6 µM (active),–
CNc1ncnc2c1ncn2[C@H]1C[C@@H](OP(=O)(O)O)[C@H](COP(=O)(O)O)O1,–,6.61% (inactive)
O=C1C[C@@H](O)[C@@H](O)[C@H]2[C@@H]3C(=O)N(Cc4ccc5c(c4)OCO5)C(=O)[C@@H]3CC[C@H]12,–,37.1% [at 11.4 µM] (inactive) and -14% [at 11.4 µM] (inactive)
Cc1cnc(CNc2ncncc2-c2ccc(C(=O)N(C)C)cc2)cn1,–,0.3% (inactive)
COc1ccc(NC(=O)N2CCCC3(CCN(S(C)(=O)=O)CC3)C2)cc1,–,-3.07% (inactive)
Cc1ccc(OCCCn2c(=O)sc3ccccc32)cc1,0.708 µM (active),–
COc1cccc(-c2nc(NCc3cccs3)c3ccccc3n2)c1,3.16 µM (active),–
Cc1ccc(C(=O)NNC(=O)CSc2nnc3c(n2)[nH]c2ccc(F)cc23)cc1,–,-27.4% (inactive)
COCC(=O)N1CCC2(CC1)CCN(C(c1ccccc1)c1ccccc1)CC2,–,7.45% (inactive)
Cc1ccc(CN2CC34C=CC(O3)C(C(=O)NCc3ccc5c(c3)OCO5)C4C2=O)cc1 (configuration not stated),15.8 µM (active),–
O=C(O)[C@H]1CN(CCCP(=O)(O)O)CCN1,–,-8.91% (inactive)
CCCOc1ccc(C(=O)NNC(=S)NC(=O)c2cc(-c3ccccc3)nc3ccccc23)cc1,–,-21.5% (inactive)
Cc1c(Cl)c(S(N)(=O)=O)cc2c1=NC=NS=2(=O)O,–,8.1% [at 11.4 µM] (inactive)
CN(C)c1ncc2nc(-c3ccc(Cl)cc3)c(=O)n(C[C@H]3CCCO3)c2n1,–,6.36% (inactive)
